Several values for one entry are separate records, joined by “and”; a condition that tells them apart may be missing. Equal values may be shown once. Inconclusive results are not listed. Activity calls are given as the source filed them. Calls follow the shape of the dose curve; as a rule, active = well fitted inhibition curve with a large enough effect; inconclusive = small, poorly fitted or top-dose-only effect; inactive = flat fitted curve, though single readings scatter.
Columns and labels:
PAD = assay: qHTS profiling for inhibitors of Plasmodium falciparum proliferation (AID 504749); also: potency is read from the fitted curve at half-maximal effect; conditions: P. falciparum in erythrocytes, SYBR Green DNA, 72 h; series mostly up to 28.7 µM
In short: (§1)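 SYBR Green fluorescence of parasite DNA, read after lysis and overnight dark incubation, measured growth over 72 h in erythrocyte culture at 0.3% parasitemia and 2.5% hematocrit. Data normalised to DMSO and 0.29 uM artemisinin, with plate-drift correction.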

PC15 = assay: as above; conditions: P. falciparum in erythrocytes, SYBR Green DNA, 72 h; series mostly up to 28.7 µM
In short: as §1

PC26 = assay: as above; conditions: P. falciparum in erythrocytes, SYBR Green DNA, 72 h; series mostly up to 28.7 µM
In short: as §1

PC49 = assay: as above; conditions: P. falciparum in erythrocytes, SYBR Green DNA, 72 h; series mostly up to 28.7 µM
In short: as §1

SC27B = assay: as above; conditions: P. falciparum in erythrocytes, SYBR Green DNA, 72 h; series mostly up to 28.7 µM
In short: as §1

TAB109 = assay: as above; conditions: P. falciparum in erythrocytes, SYBR Green DNA, 72 h; series mostly up to 28.7 µM
In short: as §1

TAB113 = assay: as above; conditions: P. falciparum in erythrocytes, SYBR Green DNA, 72 h; series mostly up to 28.7 µM
In short: as §1

TAB165 = assay: as above; conditions: P. falciparum in erythrocytes, SYBR Green DNA, 72 h; series mostly up to 28.7 µM
In short: as §1

CRL-7250 [1] = assay: Cytotoxic Profiling of Annotated Libraries Using Quantitative High-Throughput Screening (AID 1296008); conditions: Five cell lines viability, CellTiter-Glo ATP luminescence, 48-72 h; max response: stronger effect = lower value; as to max response: % is scaled to controls: 0 for no effect and ±100 for the full control effect
In short: (§2)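 Cytotoxicity was measured as CellTiter-Glo ATP luminescence, read after 10 min at room temperature. Compound treatment of the cells lasted 48 or 72 hr at 37 degrees Celsius in a qHTS format.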

HEK293 = assay: as above; conditions: Five cell lines viability, CellTiter-Glo ATP luminescence, 48-72 h; max response: stronger effect = lower value
In short: as §2

HaCat [2] = assay: as above; conditions: Five cell lines viability, CellTiter-Glo ATP luminescence, 48-72 h; max response: stronger effect = lower value
In short: as §2

KB-3-1 = assay: as above; conditions: Five cell lines viability, CellTiter-Glo ATP luminescence, 48-72 h; max response: stronger effect = lower value
In short: as §2

NIH3T3 = assay: as above; conditions: Five cell lines viability, CellTiter-Glo ATP luminescence, 48-72 h; max response: stronger effect = lower value
In short: as §2

MCC-13 = assay: qHTS assay to identify novel small-molecules to repurpose for Merkel cell carcinoma treatment (AID 1296009); conditions: MCC and control cell lines, CellTiter-Glo viability, 72 h; series mostly up to 46 µM
In short: (§3)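 Cell viability, measured as CellTiter-Glo luminescence, was normalized between DMSO and no-cell wells. The cells had been exposed to 8- or 11-point compound dilutions for 72 hr at 37 degree celsius.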

MKL-1 = assay: as above; conditions: MCC and control cell lines, CellTiter-Glo viability, 72 h; series mostly up to 46 µM
In short: as §3

MCC-26 = assay: as above; conditions: MCC and control cell lines, CellTiter-Glo viability, 72 h; series mostly up to 46 µM
In short: as §3

W2 = assay: qHTS profiling for inhibitors of Plasmodium falciparum proliferation (AID 504749); also: potency is read from the fitted curve at half-maximal effect; conditions: P. falciparum in erythrocytes, SYBR Green DNA, 72 h; series mostly up to 28.7 µM
In short: as §1

CRL-7250 [3] = assay: qHTS assay to identify novel small-molecules to repurpose for Merkel cell carcinoma treatment (AID 1296009); conditions: MCC and control cell lines, CellTiter-Glo viability, 72 h; at 44.8 µM (top of the series) unless noted
In short: as §3

HACAT [4] = assay: as above; conditions: MCC and control cell lines, CellTiter-Glo viability, 72 h; at 44.8 µM (top of the series) unless noted
In short: as §3

HEK293T = assay: as above; conditions: MCC and control cell lines, CellTiter-Glo viability, 72 h; at 44.8 µM (top of the series) unless noted
In short: as §3
Also: nearly all actives have a fitted effect of over 60% in size.

COc1c2c(cc3c1OCO3)CCN(C)C2
inactive: Potency (PAD) | Potency (PC15) | Potency (PC26) | Potency (PC49) | Potency (SC27B) | Potency (TAB109) | Potency (TAB113) | Potency (TAB165) | max response (CRL-7250 [1]) -2.93% | max response (HEK293) -25.2% | max response (HaCat [2]) -2.59% | max response (KB-3-1) 5.77% | max response (NIH3T3) -8.45% | outcome (MCC-13) | Potency (MKL-1)

C[C@H](N)C(=O)c1ccccc1
inactive: max response (CRL-7250 [1]) -38.6% | max response (HEK293) -0.637% | max response (HaCat [2]) -26.7% | max response (KB-3-1) -7.79% and 0.534% | max response (NIH3T3) -1.01% | outcome (MCC-13) | Potency (MCC-26) | Potency (MKL-1)

C=CCC1([C@H](C)CCC)C(=O)NC(=O)NC1=O
inactive: max response (CRL-7250 [1]) 1.74% | max response (HEK293) 1.82% | max response (HaCat [2]) -2.25% | max response (KB-3-1) -1.57% | max response (NIH3T3) -4.37% | outcome (MCC-13) | Potency (MCC-26) | Potency (MKL-1)

Clc1ccc(C(c2ccc(Cl)cc2)C(Cl)(Cl)Cl)cc1
active: Potency (W2) 6.01 µM
inactive: Potency (PC15) | Potency (PC49) | Potency (SC27B) | Potency (TAB109) | max response (CRL-7250 [1]) -9.96% | max response (HEK293) -19.8% | max response (HaCat [2]) 1.96% | max response (KB-3-1) -11.6% | max response (NIH3T3) -6.38% | outcome (MCC-13) | Potency (MCC-26) | Potency (MKL-1)

CN(C)CCc1c[nH]c2cccc(OP(=O)(O)O)c12
inactive: max response (CRL-7250 [1]) -37.9% | max response (HEK293) -1.43% | max response (HaCat [2]) 4.32% | max response (KB-3-1) -1.8% | max response (NIH3T3) -11.6% | outcome (MCC-13) | Potency (MCC-26) | Potency (MKL-1)

c1ccc2c(c1)sc1ccccc12
inactive: Potency (PAD) | Potency (PC15) | Potency (PC26) | Potency (PC49) | Potency (SC27B) | Potency (TAB109) | Potency (TAB113) | Potency (TAB165) | Potency (W2) | max response (CRL-7250 [1]) 2.83% | max response (HEK293) 0.977% | max response (HaCat [2]) -3.8% | max response (KB-3-1) -1.3% | outcome (NIH3T3) | outcome (MCC-13) | Potency (MKL-1)

COc1cc(CC(C)N)cc(OC)c1OC (stereo not drawn)
inactive: max response (CRL-7250 [1]) -18.9% | max response (HEK293) -9.05% | max response (HaCat [2]) 2.22% | max response (KB-3-1) -7.25% | max response (NIH3T3) -5.38% | outcome (MCC-13) | Potency (MKL-1)

O=C(O)c1ccc(=O)[nH]c1
inactive: outcome (CRL-7250 [1]) | max response (HEK293) -0.0722% | outcome (HaCat [2]) | outcome (NIH3T3) | outcome (CRL-7250 [3]) | outcome (HACAT [4]) | outcome (MCC-13) | Potency (MCC-26) | Potency (MKL-1)

O=[N+]([O-])O[C@H]1CO[C@H]2[C@@H]1OC[C@H]2O[N+](=O)[O-]
inactive: max response (CRL-7250 [1]) -11.3% | max response (HEK293) 1.42% | max response (NIH3T3) -0.157% | outcome (MCC-13) | Potency (MCC-26) | Potency (MKL-1)

CC[N+]1(CC)CCC(OC(=O)C(O)(c2ccccc2)c2ccccc2)C1 (stereo not drawn)
inactive: max response (CRL-7250 [1]) -3.85% | max response (HEK293) 3.52% | outcome (HaCat [2]) | max response (NIH3T3) 4.46% | outcome (HACAT [4]) | outcome (MCC-13) | Potency (MKL-1)

C=CCC1(C(C)CC)C(=O)NC(=O)NC1=O (stereo not drawn)
inactive: outcome (CRL-7250 [1]) | max response (HEK293) 4.61% | max response (HaCat [2]) 2.69% | outcome (NIH3T3) | outcome (CRL-7250 [3]) | outcome (MCC-13) | Potency (MCC-26) | Potency (MKL-1)

O=C(CCCN1CCC2(CC1)C(=O)NCN2c1ccccc1)c1ccc(F)cc1
inactive: max response (CRL-7250 [1]) -1.53% | outcome (HaCat [2]) | max response (KB-3-1) -7.2% | outcome (NIH3T3) | outcome (HACAT [4]) | outcome (MCC-13) | Potency (MKL-1)

CCCN(CCC)C(=O)Cc1c(-c2ccc(Cl)cc2)nc2ccc(Cl)cn12
inactive: max response (CRL-7250 [1]) 0.585% | max response (HaCat [2]) -9.95% | max response (KB-3-1) -8.04% | max response (NIH3T3) 0.9% | outcome (MCC-13) | Potency (MKL-1)

ClCCN1CCCC1
inactive: max response (CRL-7250 [1]) -0.393% | outcome (HEK293) | outcome (HaCat [2]) | outcome (NIH3T3) | outcome (HACAT [4]) | outcome (HEK293T) | outcome (MCC-13) | Potency (MCC-26) | Potency (MKL-1)

C[C@]12CCC(=O)C=C1CC[C@@H]1[C@@H]2CC[C@@]2(C)[C@H]1CC[C@]2(C)O
inactive: max response (CRL-7250 [1]) 2.75% | outcome (HaCat [2]) | max response (KB-3-1) -6.95% and 1.16% | max response (NIH3T3) -3.69% | outcome (HACAT [4]) | outcome (MCC-13) | Potency (MCC-26) | Potency (MKL-1)

COc1cccc([C@@]2(O)CCCC[C@@H]2CN(C)C)c1
inactive: outcome (CRL-7250 [1]) | max response (HEK293) -4.04% | max response (KB-3-1) 0.535% | outcome (NIH3T3) | outcome (CRL-7250 [3]) | outcome (MCC-13) | Potency (MKL-1)

Nc1nc(N)nc(NC2CC2)n1
inactive: Potency (PAD) | Potency (PC15) | Potency (PC26) | Potency (PC49) | Potency (SC27B) | Potency (TAB109) | Potency (TAB113) | Potency (TAB165) | Potency (W2) | max response (CRL-7250 [1]) -14.4% | max response (HEK293) -46.2% | max response (KB-3-1) 8.79% | max response (NIH3T3) -2.48% | outcome (MCC-13) | Potency (MKL-1)

C[C@H]1[C@@H]2Cc3ccc(O)cc3[C@@]1(C)CCN2C
inactive: max response (CRL-7250 [1]) -7.45% | max response (HEK293) -19.5% | max response (KB-3-1) -22% | outcome (NIH3T3) | outcome (MCC-13) | Potency (MKL-1)

From PubChem BioAssay (NCATS)
